The text below walks through data of PubChem BioAssay AID2315 (National Center for Advancing Translational Sciences (NCATS), 2010).

SMILES strings stand for the structures. Out of some 290,000 compounds screened, about 27,000 (9.3%) were called active. The sample holds actives, similar compounds and a random draw of the others, so the mix is not that of the screen. Cut-off read from the data, not from the text of the source: active = inhibition mostly above about 28% (no sharp cut-off); inactive = mostly below about 43%.

A short description of the assay: A qHTS for Small Molecule Inhibitors of Shiga Toxin. Note: 0% is about no effect. The settings on record: Vero cells, Shiga toxin protein synthesis inhibition reporter; at 38.7 µM, stronger effect = higher value.
Turning to `Cc1cc2occ(CC(=O)NNC(=O)c3ccccc3F)c2cc1C`, the inhibition (usually the drop in the measured response relative to a control, in per cent) is 18% (inactive).

For `O=C(NCc1ccncc1)C1CCCN(S(=O)(=O)c2ccc(Br)cc2)C1` (stereo not given), the inhibition was -9.96% (inactive).

With `O=C(c1cccc(S(=O)(=O)Nc2ccccc2Cl)c1)N1CCN(C(=O)c2ccco2)CC1`, the inhibition is 10.9% (inactive).

Turning to `CC(C)CC(CCc1ccccc1)OS(N)(=O)=O` (stereo not given), the inhibition was 7.41% (inactive).

On to `CC(=O)N1CCc2c(sc(NC(=O)CCS(=O)(=O)c3ccccc3)c2C#N)C1`, for which the inhibition is 17.3% (inactive).

Consider `O=C(NCCc1csc(-c2ccccc2)n1)c1ccccc1F`, for which the inhibition was 40.5% (inactive).

Regarding `COc1ccc(-c2cc(C(=O)N3CCN(Cc4ccc5c(c4)OCO5)CC3)on2)cc1OC`, the inhibition is -5.83% (inactive).

`O=C(Nc1ccc(C(=O)N2CCCCC2)cc1)c1cccc([N+](=O)[O-])c1`: the inhibition was 27.3% (inactive).

For `COc1ccc(-n2nnnc2SCC(=O)Nc2ccccc2)cc1`, the inhibition was -15.5% (inactive).

Regarding `COc1ccc(N(Cc2cc3ccc(C)cc3[nH]c2=O)S(=O)(=O)c2ccccc2)cc1`, the inhibition is -1.62% (inactive).

For `CCN(CC)S(=O)(=O)c1ccc(Cl)c(C(=O)NCCN2CCOCC2)c1`, the inhibition is -6.97% (inactive).

Regarding `CC(=O)Nc1c2c(nn1-c1cccc(C)c1)CSC2`, the inhibition is -5.43% (inactive).

In the case of `Cc1ccccc1C(=O)NC(=S)NC1CC1`, the inhibition was 24.6% (inactive).

`CCCCn1c(O)c(C(CC)=NCc2ccco2)c(=O)[nH]c1=O`: the inhibition is -7.37% (inactive).

Turning to `c1ccc2sc(C3CCCNC3)nc2c1` (stereo not given), the inhibition was 69.9% (active).

`C=CCn1cc(Cl)cc(C(=O)Nc2ccccc2)c1=O`: the inhibition was 16.8% (inactive).

With `O=C(O)c1ccc(N=NN2CCOCC2)cc1`, the inhibition is 38.4% (active).

Take `Cc1ccc(C)c(N2CCN(C(=O)Cn3ncn4cccc4c3=O)CC2)c1`: the inhibition was -2.82% (inactive).

On to `O=[N+]([O-])c1ccccc1/C=C/CN1CCCC(CO)C1` (stereo not given), for which the inhibition was -4.92% (inactive).

Regarding `CC(C)(C)c1ccc(NC(=O)NCc2ccco2)cc1`, the inhibition is 74.2% (active).

For `O=C(CCCC(=O)N1CCN(c2cccc(Cl)c2)CC1)c1ccccc1`, the inhibition was 25.1% (active).

For `Cc1ccc(NC(=O)CSc2nn3c(=O)c(C)nnc3s2)cc1Cl`, the inhibition was 7.47% (inactive).

With `CC(C)C[C@H]1CN=C(Nc2ccccc2)N1CC1CCCCC1`, the inhibition was 0.785% (inactive).

Regarding `CC1CCCCN1C(=O)Cn1c(=O)oc2cc(S(=O)(=O)N3CCCCC3)ccc21` (stereo not given), the inhibition is 12.7% (inactive).

For `CSc1ccc(S(=O)(=O)N2CCC(C(=O)NCc3ccncc3)CC2)cc1`, the inhibition is -6.82% (inactive).

As for `COc1cc2c(cc1OC)C(c1cccc([N+](=O)[O-])c1)=NCC2`, the inhibition was -8.7% (inactive).

Turning to `CCOc1ccc2nc(N(CCCN(C)C)C(=O)c3ccc(C(=O)c4ccccc4)cc3)sc2c1`, the inhibition is -6% (inactive).

For the molecule `CCCNC(=O)C(=O)Nc1cc2c3c(c1)CCC(=O)N3CCC2`, the inhibition is 5.83% (inactive).

Turning to `CCOc1ccc(S(=O)(=O)NCc2ccc3c(c2)OCO3)cc1C`, the inhibition was -11.3% (inactive).

In the case of `CCCN1CCn2c3c(c4cc(Br)ccc42)CCCC31` (stereo not given), the inhibition was 31.7% (active).

In the case of `O=C(NC1CC1)c1cccc(Br)c1`, the inhibition is 23.6% (inactive).

In the case of `O=C(CCc1ccccc1)Nc1cccc(-c2nnc(-c3ccco3)o2)c1`, the inhibition is 19.4% (inactive).

Turning to `COc1ccc(/C=N/OCc2ccccc2C#N)c(OC)c1`, the inhibition is 70.8% (active).

For the molecule `NC(=O)Cn1cc(/C=N\NS(=O)(=O)c2ccccc2)c2ccccc21`, the inhibition is -5.18% (inactive).

Turning to `Fc1cccc(Cl)c1CSc1ccc(-c2ccco2)nn1`, the inhibition was 89% (active).

Take `Cc1ccccc1N1CCN(CCCN2C(=O)C3CCCCN3C2=O)CC1` (stereo not given): the inhibition is -5.61% (inactive).

Take `O=C(N/N=C/c1c(O)n(C2CC2)c(=S)[nH]c1=O)c1ccccc1Cl`: the inhibition is 30.7% (inactive).

Regarding `COc1ccc(NC(=O)C2CCC(CNC(=O)[C@@H]3Cc4ccccc4CN3)CC2)cc1` (stereo not given in full), the inhibition was 8.69% (inactive).

`Cc1cc(C)nc(N/N=C/c2ccc([N+](=O)[O-])o2)n1`: the inhibition is 12.2% (inactive).

Regarding `O=C(Cc1cc(=O)[nH][nH]1)N/N=C/c1ccccc1[N+](=O)[O-]`, the inhibition is 13.6% (inactive).

For the molecule `COc1ccccc1-c1sc2ccccc2c1-c1ccc(C(C)=O)cc1`, the inhibition was 24.8% (active).

For `NC(=O)C1CCN(CC(O)CSc2ccc(F)cc2)CC1` (stereo not given), the inhibition was 2.41% (inactive).

With `CC1C(=O)Nc2ccccc2N1C(=O)c1ccc(F)cc1F` (stereo not given), the inhibition is 26.5% (inactive).

Turning to `COc1cc(C2C3=C(CCCC3=O)OC3=C2C(=O)CCC3)ccc1OCC(=O)Nc1ccccc1`, the inhibition was 37.9% (inactive).

`COc1ccc(/C=C/C(=O)N2CCCC2)cc1OC`: the inhibition was 3.99% (inactive).

For the molecule `CCOc1cc(/C=C(\C#N)c2nc(-c3cccs3)c(NC(C)=O)s2)ccc1O`, the inhibition is -0.261% (inactive).

On to `CC(Oc1ccc(F)cc1)C(=O)N1CCN(c2ncccn2)CC1` (stereo not given), for which the inhibition was -12.5% (inactive).

On to `FC(F)(F)C1CCCN(c2nsc3ccccc23)C1` (stereo not given), for which the inhibition was -5.61% (inactive).

For `COc1cc(OC)cc(C(=O)NCCCn2ccnc2)c1`, the inhibition is 13.8% (inactive).

`N/C(=N\OC(=O)CC1CCCCC1)c1ccccc1`: the inhibition was 107% (active).

In the case of `O=C1CN(C(=O)c2cc(F)cc(F)c2)c2ccccc2N1`, the inhibition was -2.51% (inactive).

Regarding `Brc1ccc(CSc2ccc(-c3ccco3)nn2)cc1`, the inhibition is 99.8% (active).

In the case of `OC(COc1ccc(Br)cc1)CN1CCCC1` (stereo not given), the inhibition was -1.94% (inactive).

Turning to `COc1cc(NC(=O)c2ccc(-c3csc(C)n3)cc2)c(OC)cc1Cl`, the inhibition was -19.7% (inactive).

As to `CC1(c2ccc3ccccc3c2)NC(=O)N(CC(N)=O)C1=O` (stereo not given), the inhibition is 17.6% (inactive).

For the molecule `O=C(Nc1cccc(-c2nc3ccccc3[nH]2)c1)c1ccc(C(=O)Nc2cccc(-c3nc4ccccc4[nH]3)c2)cc1`, the inhibition is 62.5% (active).

In the case of `COC(=O)CSc1nnc(-c2cccnc2)o1`, the inhibition is 8.44% (inactive).

As for `CC(=O)Nc1ccc(-c2csc(NC=C3C(=O)OC(C)(C)OC3=O)n2)cc1`, the inhibition is 54% (inactive).

Turning to `CC(=O)c1sc(N/N=C/c2ccc(C(C)C)cc2)nc1C`, the inhibition is 69.3% (active).

For `C=C1CCN(C(CC(C)C)C(=O)N2CCOCC2)S(=O)(=O)c2ccccc21` (stereo not given), the inhibition was -4.26% (inactive).
